G9a block: G9a (human) methyltransferase inhibition | Q96KQ7 | G9a H3K9 monomethylation, AlphaScreen, 2 h | Potency, µM (doses to about 102 µM), most hits filed as inhibitors | 350,000 compounds, 8.8% hits | AID 504332; note: nearly all actives have a fitted effect of over 75% in size
Target sequence (Q96KQ7 913-1193 limits assumed): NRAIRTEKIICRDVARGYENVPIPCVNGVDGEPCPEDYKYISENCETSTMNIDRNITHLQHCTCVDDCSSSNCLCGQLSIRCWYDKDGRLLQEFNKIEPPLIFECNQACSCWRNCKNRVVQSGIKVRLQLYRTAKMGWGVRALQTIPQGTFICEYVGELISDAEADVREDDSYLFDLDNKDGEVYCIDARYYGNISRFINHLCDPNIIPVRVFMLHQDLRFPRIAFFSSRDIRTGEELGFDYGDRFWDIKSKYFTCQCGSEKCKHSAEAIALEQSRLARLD
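G9a (20 nM) preincubated 15 min RT with compounds, then 500 nM biotinylated H3K9 peptide and 20 uM SAM added; 2 h RT reaction. Monomethyl-H3K9 product detected by AlphaScreen with anti-H3K9me1 antibody, streptavidin donor and anti-rabbit IgG acceptor beads.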
JMJD2A Tudor: inhibitors of human JMJD2A Tudor domain | O75164 | AlphaScreen JMJD2A-Tudor / H3K4me3 peptide binding | Potency, µM (titrated, usually from 114 µM), most hits filed as inhibitors | 390,000 compounds, 4.4% hits; note: nearly all actives have a fitted effect of over 50% in size
HP1b chromo inh: blocks HP1-beta chromodomain binding to methylated histone tails; Potency, µM (top dose mostly 114 µM), usual class: inhibitors; P83916; 390,000 compounds, 0.56% hits; AlphaScreen HP1-beta / biotin-H3K9me3 peptide binding; note: nearly all actives have a fitted effect of over 70% in size
Target sequence (P83916 whole entry, looked up): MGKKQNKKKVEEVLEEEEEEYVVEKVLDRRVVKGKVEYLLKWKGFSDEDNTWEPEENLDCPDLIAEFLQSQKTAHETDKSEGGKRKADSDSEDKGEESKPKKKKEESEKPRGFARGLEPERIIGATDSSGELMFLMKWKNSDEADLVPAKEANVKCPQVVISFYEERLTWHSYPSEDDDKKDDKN
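AlphaScreen: HP1-beta (50 nM) preformed 30 min with biotin-H3(1-18)K9me3 peptide (50 nM) in PBS pH 7.4, 0.01% Tween-20. Compound added for 30 min at RT, then streptavidin donor/nickel chelate acceptor beads (10 ug/mL) for 30 min.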
L3MBTL1 block: blocks human L3MBTL1 | Potency, µM (highest dose often 57.1 µM), most hits filed as inhibitors | AlphaScreen L3MBTL1–H3K9me1 peptide binding | AID 485360 | 230,000 compounds, 0.66% hits; note: nearly all actives have a fitted effect of over 60% in size
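Read-out is AlphaScreen signal from streptavidin donor and nickel chelate acceptor beads (10 ug/mL final each) bridging L3MBTL1 (50 nM) and biotinylated K9-monomethylated H3(1-15) peptide (75 nM), after 30 min compound exposure at room temperature.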
BAZ2B block: BAZ2B (human) inhibition | AID 504333 | Potency, µM (top dose mostly 114 µM), usual class: inhibitors | AlphaScreen BAZ2B-H3K14Ac peptide displacement | 360,000 compounds, 4.4% hits; note: nearly all actives have a fitted effect of over 60% in size
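BAZ2B (50 nM) with biotin-H3(5-23)K14Ac peptide (50 nM) in PBS pH 7.4, 0.01% Tween-20, preformed 30 min, then compound 30 min at room temperature; top concentration 110uM. AlphaScreen streptavidin donor/nickel chelate acceptor beads (10 ug/mL final), 20 min dark, signal read.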
Large screens that a line does not name were inactive; ! = not confirmed by another sample. Sampled rows, rich in hits. Any-hit rate of the full collection: about 11%. Calls come from the whole dose curve; as a rule, active = well fitted inhibition curve with a large enough effect; inconclusive = small, poorly fitted or top-dose-only effect; inactive = no such curve, though single readings can be large or run the other way.

COCCn1c(=O)c(CCc2ccccc2)nc2cnc(Oc3cccc(Cl)c3)nc21	none (no result: JMJD2A Tudor, HP1b chromo inh, L3MBTL1 block, BAZ2B block)
CCOC(=O)c1[nH]c2ccc(OC)cc2c1NC(=O)OC	none
COCCCNC(=O)C(C)n1c2ccccc2c2cnn(C)c(=O)c21 (stereo unspecified)	none (no result: L3MBTL1 block)
Cc1ccc(C(=O)OCc2nc3ccsc3c(=O)[nH]2)o1	none
S=C1NC(c2ccccc2)=CC(c2ccccc2)N1 (stereo unspecified)	G9a block 32µM, BAZ2B block inconclusive
Cc1cc(C)nc(Nc2ccc(N3CCOCC3)cc2)n1	G9a block 50µM
O=C1CCC(=O)N1c1nc2n(n1)C(c1ccccc1)C=C(c1ccc(Br)cc1)N2 (stereo unspecified)	G9a block 25µM, JMJD2A Tudor inconclusive, L3MBTL1 block inconclusive, BAZ2B block inconclusive
CCOC(=O)c1cc(S(=O)(=O)N2CCN(c3cccc(C)c3C)CC2)[nH]n1	G9a block 10µM, BAZ2B block inconclusive (no result: L3MBTL1 block)
CC(C)(C)c1csc(NNC(=O)c2ccc(Cl)cc2)n1	G9a block 40µM (no result: L3MBTL1 block)
CC(=O)Nc1ccc(OCc2cccc(-c3nc4ccccc4c(=O)n3Cc3ccco3)c2)cc1	JMJD2A Tudor 56µM (no result: G9a block, HP1b chromo inh, L3MBTL1 block, BAZ2B block)
CCN(CC)CCn1c(NCc2cc(OC)ccc2OC)nc2ccccc21	G9a block inconclusive, JMJD2A Tudor 50µM
CCc1cccc(-n2nnc(-c3nc(-c4ccc5c(c4)OCO5)no3)c2C)c1	none (no result: L3MBTL1 block)
CCOc1ccc(C(=O)N/N=C(/C)C2C(=O)c3ccccc3C2=O)cc1	JMJD2A Tudor 35.5µM
CCn1c(C)c(C)c2cc(C(=O)NCCCN3CCOCC3)ccc21	JMJD2A Tudor inconclusive (no result: G9a block, L3MBTL1 block)
CC(=O)c1ccc(NC(=O)CN2C(=O)/C(=C/C(C)=C/c3ccccc3)SC2=S)cc1	none
COC(=O)C1=C(O)/C(=C\c2ccc(CNC(=O)C(=O)Nc3ccc(C)cc3)o2)N=C1C	G9a block 32µM, JMJD2A Tudor inconclusive, L3MBTL1 block 7.9µM, BAZ2B block 32µM
NC1=NC(S)C2N=CN=C2N1 (stereo unspecified)	G9a block 25µM (no result: JMJD2A Tudor, HP1b chromo inh, L3MBTL1 block, BAZ2B block)
CC(C)c1ccc(NC(=O)CSC2=Nc3ccccc3C3=NC(CC(=O)NC4CCCCC4)C(=O)N23)cc1 (stereo unspecified)	none (no result: L3MBTL1 block)
CCOC(=O)C1=C(C)N=c2s/c(=C/c3ccc(OCC(=O)O)cc3)c(=O)n2C1c1ccc(F)cc1 (stereo unspecified)	G9a block inconclusive, JMJD2A Tudor 79µM, BAZ2B block inconclusive (no result: L3MBTL1 block)
Cc1ccc(-c2csc(NS(=O)(=O)c3cccc(F)c3)n2)o1	JMJD2A Tudor 56µM, L3MBTL1 block 28µM (no result: G9a block, BAZ2B block)
CC(=O)Nc1ccc(NC(=O)C/C(C)=N/NC(=O)C(=O)N2CCCC2)cc1	G9a block 35µM
COc1ccccc1CN1CCCC(CN(CCN(C)C)C(=O)C2CCCC2)C1 (stereo unspecified)	none
CC(C)(C)c1nc(NC(=O)Nc2ccccc2)sc1Br	G9a block inconclusive
CCC1CCc2c(c3ccccc3[nH]c2=O)O1 (stereo unspecified)	none
Cc1sc2ccccc2[n+]1CCC(C)S(=O)(=O)[O-] (stereo unspecified)	none
COc1ccc(N2CCn3c2nc2c3c(=O)n(CCCc3ccccc3)c(=O)n2C)c(OC)c1	G9a block 32µM, JMJD2A Tudor inconclusive, BAZ2B block inconclusive
CN(C)c1ccc(/C=C/c2ccc3ccccc3[n+]2C)cc1	G9a block 7.9µM, JMJD2A Tudor 79µM, HP1b chromo inh inconclusive, BAZ2B block 45µM
CCN(CC)CCP(=O)(c1ccccc1)c1ccccc1	none (no result: L3MBTL1 block)
O=C(Nc1cccc(F)c1)c1ccc(-c2ccccc2Cl)o1	G9a block 56.2µM, BAZ2B block inconclusive
Nc1ccc(O)c2c(=O)cc(-c3ccccc3Cl)oc12	G9a block 16µM!
Nc1c(C(=O)O)sc2nc(-c3ccccc3)c3c(c12)CCCC3	G9a block 6.3µM
O=C(Nc1ccc(Cl)c(Cl)c1)c1cc(S(=O)(=O)N2CCN(c3cccc(Cl)c3)CC2)ccc1F	none (no result: L3MBTL1 block)
Cc1ccc(N2CC(C(=O)Nc3nnc(SCCC4OCCO4)s3)CC2=O)cc1C (stereo unspecified)	none (no result: L3MBTL1 block)
CC[n+]1ccccc1/C=C/Nc1ccccc1	G9a block 44.7µM
CCCn1cc(SCC(=O)NCc2ccco2)c2ccccc21	G9a block 40µM, BAZ2B block inconclusive
O=C(CN1C(=O)/C(=C2\SC(=S)N(C3CCS(=O)(=O)C3)C2=O)c2ccccc21)Nc1ccccc1 (stereo unspecified)	G9a block 25µM
COc1cc(C2Nc3cc(Cl)c(S(N)(=O)=O)cc3S(=O)(=O)N2)cc(OC)c1OC (stereo unspecified)	none
Cc1cnc(C(=O)OCc2nc3ccsc3c(=O)[nH]2)cn1	JMJD2A Tudor 56µM, L3MBTL1 block inconclusive, BAZ2B block 50µM
CCN1/C(=C/c2sc(-c3ccccc3C)c[n+]2C)Sc2ccccc21	G9a block 11µM, JMJD2A Tudor inconclusive (no result: L3MBTL1 block)
Cc1cccc(NC(=O)C2CCCC2)c1	none
COc1ccc(C(=O)CSc2nnc(NC(=O)C3CC(=O)N(c4ccccc4)C3)s2)cc1 (stereo unspecified)	G9a block 45µM
COc1ccc(NC(=O)CN2C(=O)CSc3ccc(S(=O)(=O)N(C)C)cc32)cc1OC	none (no result: L3MBTL1 block)
O=C(CSc1nnc(-c2ccccc2)n1-c1ccc(Cl)cc1)NNC(=S)Nc1ccccc1	G9a block 10µM
CCC1CCc2nc3sc(C(=O)Nc4ccc(C)cc4C)c(N)c3cc2C1 (stereo unspecified)	none (no result: L3MBTL1 block)
O=C(CCCCCNc1nc(=S)[nH]c2ccccc12)NCCc1ccc(Cl)cc1	none
CCC(C(=O)NCC1CCCO1)n1nc(C)c2sc3ccccc3c2c1=O (stereo unspecified)	none (no result: L3MBTL1 block)
O=C(c1nnsc1S(=O)(=O)c1ccc(Cl)cc1)N1CCOCC1	G9a block 50µM

Source: PubChem BioAssay
